High-throughput results (PubChem)
KB-V1 MDR tox: KB-V1 MDR subline cytotoxicity | KB-V1 MDR cells viability, CellTiter-Glo, 72 h | Potency, µM (highest dose often 46.1 µM), actives largely listed as cytotoxic | actives 3.4% (n = 400,000) | AID 1347076; also: nearly all actives have a fitted effect of over 60% in size
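Readout: CellTiter-Glo luminescence, 10 min after addition. Cells: KB-V1 MDR subline, 72 h at 37 degrees C with compound. Analysis: corrected, normalized data fitted to concentration-effect curves.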
HT1080 IDH1KD tx: toxicity to HT-1080 IDH1 knockdown cells (counter line); HT-1080 IDH1 knockdown viability, ATP luminescence, 48 h; Potency, µM (doses to about 46.1 µM), for the others: top-dose activity, negative = toxicity, hits mostly cytotoxic; actives 2% (n = 360,000); AID 686971;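 also: 0% = DMSO wells and -100% = cell-free medium wells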
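Cytotoxicity counter-line: IDH1KD HT-1080, 48 h, CellTiter-Glo. Curves classed by r2, magnitude and activity.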
DT40 TDP1 CPT: growth inhibition of DT40 Tdp1-/-;hTDP1 cells with camptothecin (screen for TDP1 inhibitors); Potency, µM (doses to about 46.2 µM), inactives show at the highest dose activity change, negative = growth inhibition, hits mostly inhibitors; AID 686979; chicken DT40 Tdp1-/-;hTDP1 cells + 20 nM CPT, ATP luminescence, 48 h; actives 12% (n = 420,000); also: nearly all actives have a fitted effect of over 55% in size
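Cell growth measured by CellTiter-Glo luminescence after a minimum 48 h, 37 C compound exposure with 20 nM CPT in Tdp1-knockout DT40 cells stably expressing hTDP1, seeded 400/well; qHTS titration format.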
KB-3-1 cytotox: kills parental KB-3-1 adenocarcinoma cells. KB-3-1 viability, CellTiter-Glo ATP luminescence, 72 h. AID 1347075. Potency, µM (series often up to 46.1 µM), actives largely listed as cytotoxic. actives 1.4% (n = 400,000); also: nearly all actives have a fitted effect of over 60% in size
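Here the drug-naive KB-3-1 line serves as comparator for MDR sub-line selectivity; cells received compound titrations, 72 h at 37 °C, then CellTiter-Glo readout.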
HT1080NT lethal: kills 2HG-producing HT-1080-NT fibrosarcoma cells | Potency, µM (highest dose often 46.1 µM), inactives show at the top dose activity, negative = less viability, actives largely listed as cytotoxic | HT-1080-NT fibrosarcoma viability, CellTiter-Glo ATP luminescence, 48 h | actives 1.6% (n = 360,000);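 also: NT is the 2HG producing partner of a matched IDH1 knockdown line; 0% = DMSO-treated cells and -100% = media-only wells without cells; nearly all actives have a fitted effect of over 55% in size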
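A 48-hour cytotoxicity screen used HT-1080-NT cells plated 2 hours before compound delivery. ATP-based CellTiter-Glo luminescence measured viability, normalized to DMSO and no-cell controls.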
TDP1 cell noCPT: qHTS for Inhibitors of human tyrosyl-DNA phosphodiesterase 1 (TDP1): qHTS in cells in absence of CPT; DT40 Tdp1-/- hTDP1 cells, no CPT, ATP luminescence, 48 h; Potency, µM (series often up to 46.2 µM), for inactives: at the highest dose activity change, negative = growth inhibition, usual class: inhibitors; actives 15% (n = 420,000); AID 686978, 2013; also: nearly all actives have a fitted effect of over 55% in size
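A cellular qHTS used chicken DT40 cells lacking endogenous Tdp1 but carrying stably transfected human TDP1. Compounds were applied without camptothecin, and cell growth kinetics were judged by ATP-dependent luminescence after ≥48 hr.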
The depositor's hits bear a star; i = inactive; ? = inconclusive; . = no result shown; [ ] = remark or other dose. Sampled rows, rich in hits. Any-hit rate of the full collection: about 19%. Calls follow the shape of the dose curve; as a rule, active = well fitted curve in the direction sought with a large enough effect; inconclusive = small, poorly fitted or top-dose-only effect, or another doubt; inactive = no such curve, though single readings can be large; an effect the other way counts as inactive or inconclusive. Unless noted, % is scaled to controls: 0 for no effect and ±100 for the full control effect; potency is read from the fitted curve at half-maximal effect.

SMILES | KB-V1 MDR tox | HT1080 IDH1KD tx | DT40 TDP1 CPT | KB-3-1 cytotox | HT1080NT lethal | TDP1 cell noCPT
O=C(NCc1ccco1)c1[nH]c(C(F)(F)F)nc1-c1ccccc1 | ? | 6% | -11% | i | 1% | -28%
Cc1ccc2oc(-c3cccc(NC(=O)c4ccccn4)c3)nc2c1 | i | 15% | ? | i | 14% | ?
Cc1ccc(CN(C(=O)COc2ccccc2[N+](=O)[O-])c2ccccn2)o1 | i | . | ? | i | . | ?
CCOC1=C(C#N)CC2(CC1)c1ccccc1-c1ccccc12 | ? | -10% | ? | i | -13% | 23µM*
Cn1c(=O)c2c(-c3cccc(Br)c3)n(C(C)(C)CO)cc2n(C)c1=O | i | . | ? | i | . | ?
O=C(CCNS(=O)(=O)c1ccccc1F)N1CCN(C(c2ccccc2)c2ccccc2)CC1 | 8.2µM* | -25% | ? | ? | -22% | ?
Cc1sc2ncnc(Sc3ccccc3C(=O)Nc3ccccc3Cl)c2c1C | i | 4% | 23µM* | i | -3% | 18µM*
COc1ccc(C(=O)NC(=S)NNC(=O)c2ccc3ccccc3n2)cc1 | ? | ? | ? | i | -25% | 18µM*
CCOC(=O)c1cnc(-c2ccccc2)nc1Oc1ccc(OC)cc1 | i | 4% | -1% | i | 2% | 17%
CC(C)Cc1cc(C(=O)N2CCCC(CO)(Cc3ccc(F)cc3)C2)no1 (stereo not drawn) | i | 1% | ? | i | -6% | ?
Cc1ccc(NC(=O)N2CC3CCCN3c3ccccc32)cc1C (stereo not drawn) | i | . | 18µM* | i | . | 23µM*
Cc1nnc(N2CCC(C(=O)NCCC(C)C)CC2)c2nn(-c3ccc(Cl)cc3)c(C)c12 | i | . | ? | i | . | 21µM*
O=S1(=O)CC(N2CCCC2)CN1Cc1cn(Cc2cccc(Cl)c2)nn1 (stereo not drawn) | i | 4% | 4% | i | 14% | -16%
CN(C)S(=O)(=O)c1cccc(NC(=O)Cc2ccc(Cl)cc2)c1 | 21µM* | 2% | ? | i | 3% | ?
CCOc1ccc(C(=O)/C=C/c2cn(CC(O)CN3CCc4ccccc43)c3ccccc23)cc1 (stereo not drawn) | ? | . | 7.3µM* | i | . | 8.2µM*
O=C(CN1C(=O)CCc2cc(S(=O)(=O)N3CCOCC3)ccc21)NCc1ccccc1Cl | i | . | 0% | i | . | -14%
c1ccc(C2=NNC(c3ccccn3)=NN2)nc1 | i | -15% | 9.2µM* | i | -15% | 9.2µM*
Cc1ccc(-c2nnc(SCC(=O)N3CCOCC3)nc2-c2ccc(C)cc2)cc1 | i | -18% | 21µM* | i | -4% | ?
CS(=O)(=O)N(CC(=O)Nc1ccc(S(=O)(=O)N2CCOCC2)cc1)c1ccccc1Br | i | 2% | -16% | i | -2% | ?
Cc1cccc(N2CCN(C(c3ccccc3)c3nnc(-c4ccccc4Cl)o3)CC2)c1C (stereo not drawn) | i | . | 21µM* | i | . | ?
CCN(CC)CC1C(=O)N(c2ccc(OC)cc2)C1c1ccccc1 (stereo not drawn) | i | -14% | -28% | i | -20% | ?
CCN(CC)C(=O)[C@H]1CC(CC(=O)NC/C=C(\C)CCC=C(C)C)C(=O)N2CCc3c([nH]c4ccccc34)[C@]12C (stereo partly drawn) | i | 2% | 23µM* | i | 6% | ?
Cc1ccc(-c2csc(NC(=O)CN3CCOCC3)n2)cc1 | ? | ? | 16µM* | ? | ? | 16µM*
CC(C)=NOc1cc(NC(=O)CCl)cc([N+](=O)[O-])c1 | 16µM* | 9.2µM* | 3.7µM* | 18µM* | 5.8µM* | 4.1µM*
Cc1ccc(C)c(N2CCN(C(c3ccc(F)cc3)c3nnc(-c4ccccc4)o3)CC2)c1 (stereo not drawn) | . | . | ? | . | . | 15µM*
SMILES | KB-V1 MDR tox | HT1080 IDH1KD tx | DT40 TDP1 CPT | KB-3-1 cytotox | HT1080NT lethal | TDP1 cell noCPT
O=C(Nc1nccs1)c1ccc(Cl)c(S(=O)(=O)N2CCCCC2)c1 | i | -19% | 10% | ? | -14% | -24%
CSc1nnc(C)c(/C=C/Nc2ccc(C)cc2)n1 | ? | ? | -15% | i | -21% | 18µM*
O=C(NCCCCc1ccccc1)c1nn(-c2ccccc2)nc1CO | . | . | -16% | . | . | -16%
N#C/C(=C\c1c(Cl)cccc1Cl)c1nc2ccccc2o1 | i | ? | -18% | i | -8% | 0%
CCCCCCn1c(=O)n2n(c1=O)[C@@H]1CN(S(=O)(=O)c3ccc(C)cc3)C[C@]1(O)[C@@H](OC(=O)NCc1ccco1)C2 | i | 1% | ? | i | 0% | 23µM*
O=C(Nc1ccc2ccccc2c1)c1ccccc1O | ? | 23µM* | 13µM* | ? | 15µM* | 10µM*
C=CCn1c(CCCNC(=O)C(C)(C)C)nc2ccccc21 | i | 6% | ? | i | -8% | ?
COc1ccc(S(=O)(=O)Nc2cc(S(=O)(=O)c3ccccc3)c(O)cc2C)cc1 | i | -4% | -18% | i | 2% | -14%
Cc1ccc(C2C3CN(C(C)C)CC=C3C(C#N)=C(N)C2(C#N)C#N)cc1 (stereo not drawn) | i | -7% | 16µM* | i | -6% | 13µM*
Cc1ccc(S(=O)(=O)N(C)C)cc1NC(=O)COC(=O)/C(=C/c1ccc(F)cc1)c1cccs1 | i | -29% | 13µM* | i | -24% | 26µM*
Cc1ccc(CNc2oc(-c3ccc(COc4ccc(C)cc4)o3)nc2C#N)cc1 | i | . | ? | i | . | ?
CC1Cc2nc(SCC(=O)Nc3ccc(F)cc3)n(C)c(=O)c2S1 (stereo not drawn) | 4.1µM* | 11% | 23µM* | i | 0% | ?
O=C(CSc1nccn1-c1ccc(Cl)cc1)Nc1cccc2ccccc12 | . | . | ? | . | . | -14%
